From PubChem BioAssay AID1650 (Southern Research Specialized Biocontainment Screening …, 2009)
Measured potencies and affinities stand elsewhere. Calls of active or inactive are those of the source. No rule for the calls is given here.

Assay: mammalian cell viability reduction – secondary assay, cytotoxicity control for West Nile virus antiviral project, dose response (AID 1650)
Conditions: Mammalian host cell viability, cytotoxicity counter-screen; series mostly up to 20 µM

| SMILES | outcome |
| --- | --- |
| CN(C)CCN(CC1CCCN(Cc2ccccc2F)C1)C(=O)Cc1ccc(F)c(F)c1 (centres undefined) | inactive |
| CC(C)c1oc(=O)cc2c1[C@@H](O)[C@H]1OC(=O)[C@@]3(C)CC[C@@H](O)[C@@]2(C)C13 (some centres undefined) | inactive |
| O=C(N/N=C/c1c(O)n(CCc2ccccc2)c(=O)[nH]c1=O)c1ccccc1O | inactive |
| CCN(CC)c1nc2c(C)cccn2c(=O)c1C=C1C(=O)NC(=O)NC1=O | inactive |
| O=c1c2ccccc2nc(/C=C/c2ccccc2O)n1-c1ccccc1O | inactive |
| CC(C)c1oc(=O)cc2c1[C@@H](O)[C@H]1OC(=O)[C@@]3(C)C[C@@H](O)[C@@H](O)[C@@]2(C)C13 (some centres undefined) | inactive |
| O=C1/C(=C\c2ccccc2)C2OCC=C3CN4CCC56c7ccccc7N1C5C2C3CC46 (centres undefined) | inactive |
| Cc1ccc2c(c1)[C@@H]1CN(C)CC[C@@H]1N2C(=O)Nc1cccc(C(F)(F)F)c1 | inactive |
| c1ccc2c(c1)Sc1ccccc1N2CC1CN2CCC1CC2 (centres undefined) | inactive |
